Experimental data: PubChem BioAssay (EPA / NIEHS)
Active and inactive are the calls of the source. Rule for the calls: active = hit-call score of the fitted dose curve at least 0.9, where 1 is the maximum; inactive = score below 0.9.

Read-out: Cytochrome P450 3A7 (Homo sapiens) (UniProt P24462)
Test: LTEA_HepaRG_CYP3A7: Life Technologies and Expression Analysis (LTEA) Assay for CYP3A7 using HepaRG (AID 2283492)
Details: mRNA level, 48 h; actives raise or lower the signal
Experimental: LTEA_HepaRG is a cell based, multiplexed-readout assay that uses HepaRG, a human liver cell line, with measurements taken at 48 hours after chemical dosing on a 96-well plate.LTEA_HepaRG_CYP3A7 is one of 102 assay component(s) measured in the LTEA HepaRG cell culture assay. It is a marker of NR mediated metabolism/Undifferentiated hepatocyte.Data from the assay component LTEA_HepaRG_CYP3A7 was analyzed into 1 endpoint. This assay endpoint, LTEA_HepaRG_CYP3A7, was analyzed with bidirectional fitting relative to DMSO as the negative control and baseline of activity. Using a type of inducible reporter, measures of mRNA induction for gain or loss-of-signal activity can be used to understand regulation of transcription factor activity. To generalize the intended target to other relatable targets, this assay endpoint is annotated to the cyp intended target family, where the subfamily is xenobiotic metabolism.
A total of 1060 chemcials from the ToxCast library were tested in eight-point concentration-response experiments. Cell culture and cytotoxicity assays were conducted at Thermo Fisher Scientific's Custom Services facility (Madison, WI). A single lot of human HepaRG cells (Thermo Fisher Scientific, Frederick, MD) was used for the cell culture experiments. 96-well format collagen type I coated plates of human HepaRG cells were prepared using established methods. Briefly, cryopreserved HepaRG cells were thawed, plated at a density of approximately 100,000 cells/well in HepaRG Thaw, Plate, and General Purpose media (HPRG770, Thermo Fisher Scientific), and incubated for 48 hours. 0.5% DMSO was selected as vehicle control to balance the requisite need of DMSO in HepaRG cultures to maintain differentiation (for example, baseline metabolism, proportions of hepatocytes vs. cholangiocytes), while enabling further hepatic receptor pathway activation (for example, PXR and CAR) in response to chemical exposure. 48 hours after plating, the culture medium was replaced with HepaRG Serum-Free Incudtion Media. Cells were exposed to each test chemical in duplicate and maintained in CO2 incubators for another 48 hours. Chemical plates were thawed to room temperature and 200x concentrations of treatment groups were prepared. 8-point conentration-reponse curves were made with the highest exposure at 100 uM, followed by half-log dilutions, all in 0.5% DMSO. Each test plate contained variouse controls, induction positive controls (1mM phenobarbital), cytotoxicity positive controls ([…] aflatoxin B1), vehicle controls (0.5% DMSO), and total lysis controls (0.5% DMSO). Cell morphology images were taken using an Essen IncuCyte FLR automated microscope, with six 96-well plates imaged in about 24 minutes. Images were captured and exported and JPEG files. Spent culture media was transfered to black-well plates for the LDH assay, and remaining media was sorted at -80 C for later use. Cells were treated with RLT buffer and frozen until shipped for gene expression analysis. Total RNA was isolated from the cell suspension in 75 uL of Buffer RLT (Qiagen, Germantown, MD 20874) by Quintiles/Expression Analysis (Durham, NC) using a custom isolation procedure. Total RNA from each plate well was transferred to a preamplification plate. Fluidigm's 96.96 Dynamic ArrayTM (Fluidigm, Amsterdam, the Netherlands) technology was used for gene expression analyses by quantitative reverse transcription polymerase chain reaction (qRT-PCR, performed by Quintiles/Expression Analysis, Durham, NC)89. Standard TaqManTM Assays (Applied Biosystems/ThermoFisher Scientific, Foster City, CA) were used to assess the expression of 93 genes selected based on their selectivity and sensitivity to important hepatic receptors known to be modulated by environmental chemicals; importance in human hepatocyte functionality; and hepatotoxicity. […]

Chain of Cytochrome P450 3A7 (Homo sapiens) (P24462 whole entry, looked up): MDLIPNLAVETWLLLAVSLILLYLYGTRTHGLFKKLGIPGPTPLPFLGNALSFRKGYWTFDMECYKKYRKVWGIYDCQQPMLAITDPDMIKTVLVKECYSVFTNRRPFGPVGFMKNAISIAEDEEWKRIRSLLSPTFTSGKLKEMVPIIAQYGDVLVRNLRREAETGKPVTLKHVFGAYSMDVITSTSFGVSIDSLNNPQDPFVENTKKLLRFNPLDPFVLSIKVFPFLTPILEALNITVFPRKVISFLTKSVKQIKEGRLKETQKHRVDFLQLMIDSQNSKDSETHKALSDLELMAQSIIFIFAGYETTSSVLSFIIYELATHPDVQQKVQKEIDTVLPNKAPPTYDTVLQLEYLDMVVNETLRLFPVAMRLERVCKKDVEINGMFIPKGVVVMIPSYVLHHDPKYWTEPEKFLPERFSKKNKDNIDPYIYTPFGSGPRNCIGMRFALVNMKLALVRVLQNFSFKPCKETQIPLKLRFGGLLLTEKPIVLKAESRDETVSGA

SMILES	outcome	AC50
CCc1cccc(CC)c1N	inactive	
CCN(CC)C(=S)SSC(=S)N(CC)CC	inactive	
CC(C)CC(C)O (stereo not given)	inactive	
O=C(NO)C1(NS(=O)(=O)c2ccc(Oc3ccc(F)cc3)cc2)CCOCC1	inactive	
Cc1nccn1-c1ccc(Sc2cccc(C3(C(N)=O)CCOCC3)c2)cc1		10.4 µM (active)
Cc1ncc([C@@H](CCCCCCc2ccc3c(n2)NCCC3)CC(=O)O)cn1	inactive	
CCCCC(CC)C(=O)OCCOCCOCCOC(=O)C(CC)CCCC (stereo not given)	inactive	
c1ccc2ncccc2c1	inactive	
CCCCCCCCCCCCCCCCOS(=O)(=O)O	inactive	
CC[C@H](C)C(=O)O[C@H]1C[C@H](O)C=C2C=C[C@H](C)[C@H](CC[C@@H](O)C[C@@H](O)CC(=O)O)[C@H]21	inactive	
O=C(O)c1cccc(C(=O)O)c1	inactive	
CCc1ccc(O)c(C(C)(C)C)c1	inactive	
c1ccc2cc3ccccc3cc2c1		13.2 µM (active)
O=S(=O)(O)c1ccc(N=Nc2c(O)ccc3cc(S(=O)(=O)O)ccc23)cc1	inactive	
O=c1[nH]cnc2c1ncn2[C@H]1CC[C@@H](CO)O1	inactive	
NC(=O)NN=Cc1ccc([N+](=O)[O-])o1	inactive	
OCCOCCOCCO	inactive	
CCCCCCCCN(C)C	inactive	
CCCC(CCC)C(=O)O	inactive	
CCCc1ccccc1	inactive	

SMILES	outcome	AC50
NNC(=O)c1ccncc1	inactive	
CCOc1ccc2[nH]cc(C(=O)NCc3ccccc3)c(=O)c2n1	inactive	
NC(N)=O	inactive	
CCCCCCCC/C=C\CCCCCCCC(=O)OC[C@@H](O)[C@H]1OC[C@H](O)[C@H]1O	inactive	
NC(=O)N(O)[C@@H]1COc2cc(OCc3ccccc3)ccc21	inactive	
CCCOc1ccc(S(=O)(=O)N2CCN(CC)CC2)cc1-c1nc2c(CC)n(Cc3ccccn3)nc2c(=O)[nH]1		1.22 µM (active)
O=S1(=O)CCCO1	inactive	
CCCCN1C(=O)[C@@H]([C@H](O)C2CCCCC2)NC(=O)C12CCN(Cc1ccc(Oc3ccc(C(=O)O)cc3)cc1)CC2		2.38 µM (active)
C[C@]12C=CC(=O)C=C1CC[C@H]1[C@@H]3C[C@@H](O)[C@](O)(C(=O)CO)[C@@]3(C)C[C@H](O)[C@@]12F	inactive	
CC(=O)c1ccccc1	inactive	
COc1cc(C(C)C)c2c(c1)S(=O)(=O)N(COc1cc(=O)n3cccc(OCCN4CCCCC4)c3n1)C2=O		23.6 µM (active)
CCCCCCCCCCCCCCO	inactive	
OC(Cn1cncn1)(Cn1cncn1)c1ccc(F)cc1F	inactive	
c1ccc2c(c1)-c1cccc3c1c-2cc1ccccc13		13 µM (active)
O=C(O)c1ccc2c(c1)nc(C(=O)NC1CCN(C3CC3)CC1)n2Cc1cc(-c2ccc(Cl)s2)on1	inactive	
CC(C)CCCCCCOC(=O)C1CCCCC1C(=O)OCCCCCCC(C)C (stereo not given)	inactive	
COCc1nnc(-c2ccc[n+]([O-])c2)n1-c1c(Cl)c(Cl)cc2[nH]c(=O)c(=O)[nH]c12	inactive	
O=C(O)c1cccc(C[C@@H]2COc3ccc(OCc4nc5cc(F)ccc5s4)cc3[C@@H]2O)c1		82.2 µM (active)
OC[C@H]1O[C@@](CO)(O[C@H]2O[C@H](CO)[C@@H](O)[C@H](O)[C@H]2O)[C@@H](O)[C@@H]1O	inactive	
OC(CCl)CCl	inactive	
